According to PubChem BioAssay AID686978 (National Center for Advancing Translational Sciences (NCATS), 2013):
Among all 420,000 compounds or so, about 64,000 (15%) were called active. Not shown: some 27% with an inconclusive outcome. Calls follow the shape of the dose curve; as a rule, active = well fitted inhibition curve with a large enough effect; inconclusive = small, poorly fitted or top-dose-only effect; inactive = flat fitted curve, though single readings scatter. A selection follows. A call without a number means that no potency is given here.

Test: qHTS for Inhibitors of human tyrosyl-DNA phosphodiesterase 1 (TDP1): qHTS in cells in absence of CPT; also: nearly all actives have a fitted effect of over 55% in size
Conditions: DT40 Tdp1-/- hTDP1 cells, no CPT, ATP luminescence, 48 h; activity change, negative = growth inhibition: at 46.2 µM (top of the series)
Source text: Human tyrosyl-DNA phosphodiesterase 1 (TDP1) is a novel repair gene, and we propose to use it as a new target for anticancer drug development. TDP1 is not an essential protein, but under treatment with topoisomerase I poison (camptothecin: CPT), TDP1 works as a critical factor for cell survival. To directly identify novel TDP1 inhibitors active in a cellular environment, we have knocked-out the Tdp1 gene in chicken DT40 cells (Tdp1-/-) and generated a complemented counterpart cells that contains a stable transfection of the human TDP1 gene (Tdp1-/-;hTDP1 cells). For the primary screen, Tdp1-/-;hTDP1 cells will be exposed to small molecules in the presence or absence of CPT, and their growth kinetics will be evaluated after 48 hours by measuring ATP activity. […] The hit compounds will then be evaluated in the presence or absence of CPT using Tdp1-/- cells. […] In tertiary assays, biochemical gel-based assays will be used to assess whether the hit compounds specifically target TDP1.
To this end, we have screened this cell line against the MLSMR in two primary screens. In one screen we add CPT and in the other we screen in the absence of CPT; this AID represents the screen where CPT was absent.
NIH Chemical Genomics Center [NCGC]
NIH Molecular Libraries Probe Centers Network [MLPCN]
Assay Submitter (PI): Yves Pommier, NCI
DT40-hTDP1 cells without 20 nM Camptothecin (add 20 microL of DMSO in 1 L of cell culture medium) were dispensed at 400 cells/5microL/well in tissue culture treated 1536-well white wall/solid bottom assay plates (Greiner Bio-One North America, NC, U.S.A.) using a Multidrop Combi 8 channel dispenser (Thermo Fisher, Waltham, MA, USA). 23 nL compounds and controls were transferred using the pin tool (Kalypsys, San Diego, CA, USA) to the assay plates. The assay plates were then incubated at 37 masculineC for a minimum 48 hr. Three microL of Cell Titer Glo solution was added to the plates and incubated at RT in dark for 30 min. Luminescence was read using ViewLux (Perkin Elmer) with 1 sec exposure slow speed, high gain and 2x binning.
Potency is read from the fitted curve at half-maximal effect.

Structure (SMILES)	Potency
O=C(Nc1nnc(CCN2CCCCC2)s1)c1cccc(Cl)c1	inactive
COC(=O)c1sc2[nH]c(=S)n(N)c(=O)c2c1C	inactive
CSc1nnc2c(n1)OC(c1ccsc1)N(C(C)=O)c1ccccc1-2 (stereo not drawn)	inactive
CC(C)(C)C(=O)NC1CC2CCCC(C1)N2C(=O)Nc1ccccc1F (stereo not drawn)	inactive
Cc1noc(C)c1C(=O)NCC1COc2ccccc2O1 (stereo not drawn)	inactive
N[C@H]1CN(c2c(F)cc3c(=O)c(C(=O)O)cn(C4C[C@H]4F)c3c2Cl)CC12CC2 (stereo partly drawn)	inactive
C[C@@H]1CC2=C(C(=O)OC(C)(C)O2)[C@@H](C2CC2)O1	inactive
COC1=CC(=O)OC(C)(c2ccccc2)C1 (stereo not drawn)	inactive
O=C(NCCC1CCCCN1S(=O)(=O)c1ccc(Cl)cc1)C(=O)NCc1ccco1 (stereo not drawn)	14.6 µM (active)
COc1cc(NS(=O)(=O)c2ccc(NC(=O)c3ccc(S(=O)(=O)N4CCCCC4)cc3)cc2)ncn1	inactive
COc1ccc(N2CCN(C(=O)c3cn(C)c4ccc(S(=O)(=O)N5CCOCC5)cc4c3=O)CC2)cc1	inactive
COc1cc(NC(=O)CCn2nc(C)cc2C)cc(OC)c1OC	inactive
Cc1cccnc1NC(=O)CSc1nnc(COc2ccc(C(C)C)cc2)n1C	inactive
Cn1ccsc1=NC(=O)c1cc(S(=O)(=O)N2CCOCC2)ccc1Cl	inactive
Clc1ccc(-n2nnnc2-c2cnc(-c3ccccn3)nc2-c2cccs2)cc1	5.17 µM (active)
CC(C)=CCN1CCN(CCCc2ccccc2)CC1CCO (stereo not drawn)	inactive
Cc1ccc(CNC(=O)Cc2cn(C)c3ccccc23)cc1	inactive
CCOC(=O)CCc1c(C)c2ccc(OCc3nn[nH]n3)c(C)c2oc1=O	inactive
CCCCCNC(=O)Cc1ccc(OC)cc1	inactive
CN(C)c1ccc(/C=C/C(=O)c2ccc(C(C)(C)C)cc2)cc1[N+](=O)[O-]	23.1 µM (active)
CCn1c(SCC(=O)NCC2CCCO2)nc2ccccc21 (stereo not drawn)	inactive
CN(Cc1ccccn1)Cc1nc(-c2ccc(Cl)cc2)no1	inactive
CCCOc1ccc(-c2nc(N)n[nH]2)cc1	inactive
COc1ccc([C@H]2CC(=O)C=C(c3ccc(OC(F)(F)F)cc3)C2)cc1OC	16.4 µM (active)
CC(=O)c1cccc(NC(=O)C2COc3ccccc3O2)c1 (stereo not drawn)	inactive
Cn1c2ccccc2c2c(C(=O)N3CCN(c4ccc(F)cc4)CC3)cn(C3CCCC3)c(=O)c21	23.1 µM (active)
COc1ccc(-c2c(C)cc3oc(=O)cc(-c4ccccc4)c3c2C)cc1OC	23.1 µM (active)

Structure (SMILES)	Potency
O=C(COC(=O)c1ccc(F)cc1)Nc1nc2ccc([N+](=O)[O-])cc2s1	inactive
CCOC(=O)c1c(C)[nH]c(C(=O)OCC(=O)c2ccc(OC)cc2OC)c1C	inactive
NNC(=O)C1CC(O)CN1S(=O)(=O)c1ccc(Cl)cc1 (stereo not drawn)	inactive
C=CS(=O)c1sc(Cl)c(N2CCOCC2)c1[N+](=O)[O-] (stereo not drawn)	1.03 µM (active)
COc1ccc2c(c1)C(c1cccs1)=NNC(c1cccnc1)=N2	inactive
O=C(Oc1ccc([N+](=O)[O-])cc1)c1ccc2ccccc2n1	inactive
CCOc1ncccc1C(=O)N(CC)CC(=O)Nc1ccc(NC(C)=O)cc1	inactive
O=C(COc1ccc(Cl)cc1)NCCC1=CCCCC1	inactive
CCCNC(=O)c1cc2c(c(-c3cccc(-c4ccc(C#N)cc4)c3)n1)[C@@H](CCO)N(C(=O)CC)C2	18.4 µM (active)
Cc1sc2ncn(CC(=O)NCCCC(=O)NCc3ccc(F)cc3)c(=O)c2c1C	inactive
CC(=O)Oc1cccc(N2C(=O)CC(Nc3ccc(N4CCOCC4)cc3)C2=O)c1 (stereo not drawn)	inactive
CCc1ccc(OCC(=O)OC(C)C(=O)NC2CC2)cc1 (stereo not drawn)	inactive
CCOC(=O)N1CCN(CCC(=O)Nc2ccccc2)CC1	inactive
Cc1ccccc1CN1C[C@@H]2C[C@@H](c3ccc4nsnc4c3)N3CCC[C@@]23C1=O	20.6 µM (active)
O=C(O)C1CCN(c2ncnc3ccc(-c4ccccc4C(F)(F)F)cc23)CC1	inactive
O=C(Cc1ccc(S(=O)(=O)N2CCOCC2)s1)NCCOc1ccccc1F	inactive
Cc1ccc2cccc(O)c2[n+]1[O-]	inactive
O=C(CNc1ccc(F)cc1F)NC(=O)NCc1ccco1	inactive
O=C(CCN1C(=O)[C@@H]2Cc3ccccc3CN2C1=O)NCCc1ccccc1	inactive
COCc1c(C(=O)N/N=C/C2CC=CCC2)nnn1-c1nonc1N (stereo not drawn)	inactive
Cc1ccc(-n2nc(-c3ccco3)cc2C(=O)NCc2cccnc2)cc1	18.4 µM (active)
CCN(CC)CCn1cnc2c1c(=O)[nH]c(=O)n2Cc1ccccc1	inactive
CCCCC(=O)Nc1ccccc1N1CCN(c2ccc(F)cc2)CC1	16.4 µM (active)
CCCCN(C(=O)c1cccc(N2C(=O)c3ccccc3C2=O)c1)c1c(N)n(CCCC)c(=O)[nH]c1=O	inactive
COC(=O)[C@H](Cc1ccccc1)NC(=O)Nc1ccc(S(N)(=O)=O)cc1	inactive
O=C(Cn1cc(C(=O)C2CC2)c2ccccc21)Nc1ccccc1Cl	inactive
